Assay outcomes: PubChem, National Center for Advancing Translational Sciences (NCATS)
Nrf2 inh: blocks Nrf2 signaling | A549 ARE-Fluc reporter, luciferase luminescence, 18-24 h | Potency, µM (doses to about 46 µM), for inactives: at the highest dose activity change, negative = inhibition, usual class: inhibitors | hit rate 2.1% among 360,000; note: % is set by controls: 0 for no effect and ±100 for the full control effect; nearly all actives have a fitted effect of over 60% in size
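Quantitative HTS in A549 cells stably bearing an antioxidant response element-firefly luciferase construct. Inhibition of Nrf2-driven transcription was scored by luminescence after 18-24 h of compound exposure at 37 °C.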
A549 tox: counter-screen for Nrf2 inhibitors: cytotoxicity in A549 cells; A549 ARE-Fluc cells, CellTiter-Fluor viability, 18-24 h; Potency, µM (highest dose often 46 µM), inactives show top-dose activity change, negative = cytotoxicity, actives largely listed as inhibitors; hit rate 0.16% among 390,000; AID 504648; note: % is set by controls: 0 for no effect and ±100 for the full control effect
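A549 ARE-Fluc cells in 5% FBS OPTI-MEM, 5000 cells/well, rested 2 h then exposed to compounds in concentration-response for 18-24 h at 37 °C. Viability by CellTiter-Fluor fluorescence (Ex 405/Em 525) after 30 min; luciferase luminescence (BugLite, 15 min, RT) read afterwards.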
ELG1 repair inh: inhibitors of ELG1-dependent DNA repair in HEK293T cells. HEK293T ELG1-luciferase reporter, luminescence, 16 h; DNA damage induced by 5-fluorouridine. Potency, µM (doses to about 46.1 µM), for the others: at the highest dose activity change, negative = inhibition, actives largely listed as inhibitors. hit rate 2.3% among 330,000. AID 504467; note: % is set by controls: 0 for no effect and ±100 for the full control effect; nearly all actives have a fitted effect of over 55% in size
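Step one: seed 2,000 cells per well. Step two: pin-transfer compound or DMSO alongside 5-fluorouridine. Step three: incubate 16 hr, 37 °C, 5% CO2. Step four: add ONE-Glo, wait 30 min, read luminescence.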
IDH1 R132H inh: blocks human mutant IDH1 R132H enzyme; O75874; hit rate 0.093% among 390,000; Potency, µM (series often up to 76.6 µM), for inactives: top-dose activity change, negative = inhibition, most hits filed as inhibitors; IDH1-R132H enzyme, NADPH consumption, diaphorase/resazurin fluorescence; note: % is set by controls: 0 for no effect and ±100 for the full control effect; nearly all actives have a fitted effect of over 65% in size
Target sequence (O75874 whole entry R132H, stated change not applied): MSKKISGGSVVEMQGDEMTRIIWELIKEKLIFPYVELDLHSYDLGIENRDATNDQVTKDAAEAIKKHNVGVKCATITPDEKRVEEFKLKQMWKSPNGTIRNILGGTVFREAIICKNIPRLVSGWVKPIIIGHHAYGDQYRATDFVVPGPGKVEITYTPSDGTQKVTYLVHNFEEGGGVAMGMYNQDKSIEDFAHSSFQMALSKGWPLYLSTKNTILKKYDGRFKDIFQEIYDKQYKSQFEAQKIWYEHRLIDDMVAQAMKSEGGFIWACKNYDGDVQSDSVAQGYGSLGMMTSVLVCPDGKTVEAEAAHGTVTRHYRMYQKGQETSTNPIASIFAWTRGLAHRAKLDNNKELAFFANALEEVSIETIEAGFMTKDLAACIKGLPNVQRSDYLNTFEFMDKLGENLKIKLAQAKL
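IDH1-R132H (0.5 ug/mL dispensed) in pH 7.5 Tris buffer was preincubated 30 min with compound, then given a substrate mix of 0.016 mM NADPH and 2 mM alpha-KG for 80 min at room temperature; remaining NADPH was read by diaphorase/resazurin fluorescence.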
Nrf2 ARE act: activators of Nrf2 (ARE) signaling; Potency, µM (highest dose often 46.1 µM), inactives show top-dose activation, usual class: activators; hit rate 0.31% among 410,000; AREc32 ARE-luciferase reporter (MCF7-derived line), luminescence, 24 h; note: % of control where 0% means no effect; nearly all actives have a fitted effect of over 65% in size
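AREc32_Fluc, 1000 cells/well, OPTI-MEM + 5% FBS, o/n 37 deg C 5% CO2; 23 nL cpd by pin tool, 24 hr; Steady-Glo 30 min RT, luminescence.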
Numbers without * were called inactive; ? = inconclusive; nt = not tested or not shown; [ ] = dose if it differs, or a comment. An excerpt weighted towards active compounds, which were near 3.8% of everything screened. Calls come from the whole dose curve; as a rule, active = well fitted curve in the direction sought with a large enough effect; inconclusive = small, poorly fitted or top-dose-only effect, or another doubt; inactive = no such curve, though single readings can be large; an effect the other way counts as inactive or inconclusive. Potency is the fitted concentration of half-maximal effect.

SMILES | Nrf2 inh | A549 tox | ELG1 repair inh | IDH1 R132H inh | Nrf2 ARE act
Cc1ccc(NS(=O)(=O)c2ccc3c(c2)C(Cl)(Cl)C(=O)N3)cc1C | 8.5% | 0.7% | nt | nt | nt
Cc1ccccc1CNC(=O)CN1C(=O)C2CCCCN2c2ccc(C(=O)N3CCCC3)cc21 (stereo not drawn) | nt | -7.3% | nt | -12.8% | 0.0%
S=C(NN=C(c1ccccc1)c1ccccn1)N(Cc1ccccn1)Cc1ccccn1 | ? | 11.6µM* | nt | 2.9% | 3.3%
Cc1cccc(C(=O)NC2CCN(C(=O)NCc3ccccc3)CC2)c1 | -18.1% | -17.0% | -8.7% | -4.1% | -0.3%
CCN(CC)S(=O)(=O)c1nnc(NC(=O)COc2ccc(Cl)cc2)s1 | 4.11µM* | 0.3% | nt | -12.1% | 0.4%
CCOC(=O)C1=C[C@@H](CC)N(S(=O)(=O)c2ccccc2)[C@H]1c1ccccc1 | nt | nt | nt | nt | 5.7%
COc1ccc(C2Nc3ccccc3C(=O)N2Cc2cccnc2)cc1COc1ccc(NC(C)=O)cc1 (stereo not drawn) | ? | -5.8% | nt | nt | nt
Cc1ccc(Cl)cc1NC(=O)C(Cc1ccccc1)N1C(=O)C2C3CCC(C3)C2C1=O (stereo not drawn) | ? | ? | ? | 4.9% | 0.7%
CCN(CC)c1nc2c(S(=O)(=O)c3cccc(Cl)c3)nnn2c2ccsc12 | ? | 5.2% | nt | 26.4% | -1.2%
CCOc1cc(N2CCOCC2)c(OCC)cc1NC(=O)Cc1cccc2ccccc12 | -37.3% | -3.0% | 18.4µM* | 2.5% | -0.2%
COc1ccc(Cn2c(O)c(C=Nc3ccc(OC)cc3)c3ccccc3c2=O)cc1 | ? | ? | -20.2% | -4.5% | -0.1%[9.22 µM]
O=c1c(N2CCN(c3cccc(Cl)c3)CC2)csc2ccc(Cl)cc12 | nt | -2.6% | nt | 3.4% | 3.8%
CCN1CCN(c2ccc(NC(=O)c3cccc(S(=O)(=O)N4CCCC4)c3)cc2)CC1 | 6.6% | -1.3% | 12.0% | -0.3% | 4.2%
COc1ccc(N2CCn3c2nc2c3c(=O)n(CCCc3ccccc3)c(=O)n2C)c(OC)c1 | ? | -20.7% | 20.6µM* | -3.3% | -0.6%
O=C1C(=Cc2ccco2)CCCC1=Cc1ccco1 | 3.5% | 0.5% | nt | -6.4% | 3.16µM*
Cc1ccc(S(=O)(=O)N2CCCC2CNC(=O)C(=O)Nc2ccc(F)cc2)cc1 (stereo not drawn) | 13µM* | -8.3% | -20.0% | 7.9% | 2.0%
Cc1nc(SCC(=O)c2cc3ccccc3oc2=O)c(C#N)c(-c2ccccc2)c1C(=O)Nc1ccccc1 | 23.1µM* | -12.5% | ? | 2.7% | 0.2%
Cc1nn(-c2ccccc2)c(C)c1/C=N/NC(=O)CSc1nc2ccccc2c(=O)n1-c1ccc(Br)cc1 | 25.9µM* | 18.4µM* | -19.1% | 5.5% | -0.2%
Cc1ccc(-n2nnnc2SCn2nnc3ccccc3c2=O)c(C)c1 | 9.2µM* | ? | nt | 5.0% | 1.5%
CCOC(=O)c1ccc(NC(=O)CN(C)S(=O)(=O)c2ccc(Br)s2)cc1 | 2.6% | 1.4% | 25.9µM* | 5.0% | -0.1%
COc1ccc(/C(C)=N/OCC(=O)N=Nc2c(O)[nH]c3ccc(Br)cc23)cc1 | ? | -4.2% | ? | 3.6% | 3.0%
O=C(CCc1ccccc1)NCC(=O)N/N=C/c1ccc(O)cc1O | ? | 9.9% | 8.2µM* | -4.9% | -2.0%
O=C(N/N=C/c1ccccc1Cl)c1ccncc1 | ? | ? | 3.8% | -13.5% | 5.5%
CCN(CC)S(=O)(=O)c1cccc(-c2nnc(SCc3ncc(-c4ccccc4)o3)n2C)c1 | 27.7% | 0.8% | 20.6µM* | -4.4% | 0.5%
CSc1cccc(NC(=O)c2ccc3c(c2)c(C)c(C)n3Cc2ccc(F)cc2)c1 | 26.0% | -15.7% | nt | -14.2% | -0.5%
SMILES | Nrf2 inh | A549 tox | ELG1 repair inh | IDH1 R132H inh | Nrf2 ARE act
Cc1nnc(NC(=O)c2cc(-c3ccco3)nc3ccccc23)s1 | nt | nt | -4.7% | nt | nt
N#C/C(=C(/O)c1ccc([N+](=O)[O-])cc1)c1nc2ccccc2[nH]1 | ? | 2.0% | -1.8% | 22.4% | 2.3%
CCOc1ccccc1C1NC(c2ccc3c(c2)OCO3)=CC(c2ccccc2O)N1 (stereo not drawn) | 19.4% | -10.0% | nt | nt | nt
C=CCN1C(c2ccccc2)=CS/C1=C(\C#N)c1nnc2n1CCCCC2 | -20.7% | 17.4% | 11.2µM* | 3.1% | 0.4%
CCn1c(=O)n(CC)c2cc(N3CCCC3)c(NC(=O)c3cc(Cl)ccc3OC)cc21 | 20.6µM* | ? | 18.3µM* | ? | -0.2%
C=Cn1cc[n+](CC(=O)c2ccc(Cl)c(Cl)c2)c1 | -44.0% | -13.5% | -17.4% | -0.6% | -0.9%
Cc1ccccc1Nc1nc(Nc2ccccc2C)nc(SC2=NCCS2)n1 | 25.9µM* | -22.4% | ? | 6.1% | -0.2%
COc1ccc(-c2csc(N3CCN(c4cc(C)nc5ccccc45)CC3)n2)cc1OC | 13µM* | 20.6µM* | 8.2µM* | 7.7% | -1.5%
CCn1c(=O)n(CC2CCC(C(=O)NC(C)C)CC2)c(=O)c2sccc21 (stereo not drawn) | ? | 7.3% | nt | 1.7% | 0.1%
C[C@H](CO)N1C[C@H](C)[C@@H](CN(C)S(=O)(=O)c2cccs2)Oc2ccc(NS(=O)(=O)c3ccccc3)cc2C1=O | -19.8% | 0.5% | 9.2µM* | 2.8% | 4.5%
COc1ccc(S(=O)(=O)n2nc(OC(=O)c3ccccc3)cc2N)cc1 | -10.4% | -1.7% | 18.1% | -1.0% | 0.2%
CCn1c(/C(C#N)=C/c2ccccc2Cl)nc2ccccc21 | nt | 0.4% | nt | -14.5% | ?
Cc1ccc(Cc2c(C)c(C#N)c3[nH]c4ccccc4n3c2=O)cc1 | ? | ? | 18.3µM* | -5.7% | 0.3%
Cc1ccc(C(=O)N/C(=C\c2ccccc2)C(=O)NCc2ccncc2)cc1 | 5.6% | 3.8% | 1.84µM* | -1.9% | 0.3%
CC(=O)Nc1ccc(S(=O)(=O)N2CCN(S(=O)(=O)c3c(F)cccc3F)CC2)cc1 | 2.9% | 8.4% | nt | nt | nt
COc1ccc(Br)cc1CNC(=O)CSc1cc(=O)n(C)c2ccccc12 | 5.3% | 2.5% | nt | -13.1% | 0.4%
CC(C)(C)C(=O)N(Cc1ccc(Cl)cc1)c1cnccn1 | 18.4µM* | -1.2% | ? | 3.9% | 0.1%
COc1ccc(NC(=S)N(CCc2c(C)[nH]c3ccc(C)cc23)Cc2cccnc2)cc1 | 20.6µM* | ? | ? | -26.4% | 4.7%
CN1CCN(CCNC(=O)c2cnn(-c3ccc(Cl)cc3)c2C2CCN(C(=O)OC(C)(C)C)CC2)CC1 | 2.9% | 6.3% | nt | 10.3% | -0.6%
